{"source": "PubChem BioAssay (NCI)", "note": "About 83,000 compounds went through this panel and 20% of them were active in at least one assay; those are over-represented in the sample as a whole.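 Results are percent growth after 48 hours of single-concentration exposure. 100 means growth as in untreated cells, lower positive values show inhibition; negative values down to -100 show cell death.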 Values without a mark were called inactive. Calls of active or inactive are those of the source. How the source made its calls: active means growth percent below 10; inactive means the rest."}
{"system": "BT-549 breast", "assay": "NCI-60 one-dose screen, 48 h (100 = growth as untreated, 0 = no growth, -100 = all killed)", "settings": "10 µM unless noted"}
{"smiles": "O=CC1(C2(C=O)c3ccccc3-c3ccccc32)c2ccccc2-c2ccccc21", "growth": "-74.3% (active)"}
{"smiles": "N#Cc1c(-c2cccs2)cc(-c2cccnc2)[nH]c1=O", "growth": "102%"}
{"smiles": "CCOC(=O)c1cnc2ccccc2c1Cl", "growth": "112%"}
{"smiles": "Cn1cccc1C(=O)C1C(c2cccc([N+](=O)[O-])c2)C2C3CCCCC3CN2C12C(=O)Nc1ccc(Cl)cc12", "note": "(stereo not given)", "growth": "53.6%"}
{"smiles": "Cc1ccccc1/C=C1\\CN(C(=O)OC(C)(C)C)C/C(=C\\c2ccccc2C)C1=O", "growth": "70.3%"}
{"smiles": "Cc1ccc(-c2cc(-c3ccc(Cl)cc3)nc(NC(=O)c3cccnc3)n2)cc1", "growth": "117%"}
{"smiles": "O=c1c2cc(-c3ccccc3)sc2nc2sc(-c3ccccc3)nn12", "growth": "118%"}
{"smiles": "COc1ccc2nc(NC(=O)CSc3nnc4n3S(=O)(=O)c3ccccc3N4C)sc2c1", "growth": "113%"}
{"smiles": "Cc1ccc(/C=C2\\CN(C(=O)OC(C)(C)C)C/C(=C\\c3ccc(C)cc3)C2=O)cc1", "growth": "99.9%"}
{"smiles": "O=C(Nn1c2c(sc1=Nc1ccccc1)C(=O)c1ccccc1C2=O)c1cc2ccc1CCc1ccc(cc1)CC2", "growth": "67.9%"}
{"smiles": "O=C1Nc2ccc(I)cc2C1=O", "growth": "80.1%"}
{"smiles": "Fc1ccc2[nH]cc(-c3nonc3-c3c[nH]c4ccc(Br)cc34)c2c1", "growth": "55.5%"}
{"smiles": "O=C(/C=C/c1ccc(Cl)cc1)c1cccc(Nc2nc(Nc3ccccc3)nc(Nc3ccccc3)n2)c1", "growth": "118%"}
{"smiles": "O=[N+]([O-])c1ccc(S(=O)(=O)N2CCN(C3=NS(=O)(=O)c4ccccc4N3c3ccccc3)CC2)cc1", "growth": "99.8%"}
{"smiles": "Oc1ccc(CCn2c(O)c(/C=C3\\CN=c4ccccc4=N3)sc2=S)cc1", "growth": "43.8%"}
{"smiles": "CCOC(=O)/C=C1\\S/C(=N\\Nc2cc(=O)[nH]c3ccc(Cl)cc23)N(c2ccccc2)C1=O", "growth": "93.7%"}
{"smiles": "CCOC(=O)c1cn2ncnc(Oc3ccc(NC(=O)NC4CCCCC4)c(Cl)c3)c2c1C", "growth": "90.4%"}
{"smiles": "Fc1cc2c(cc1Cl)N(c1ncnc3ccc(-c4cnc5[nH]ncc5c4)cc13)CC2", "growth": "62.8%"}
{"smiles": "CC1=C(Nc2ccc(N3CCN(C)CC3)cc2)C(=O)c2cncnc2C1=O", "growth": "101%"}
{"smiles": "COc1ccc(C(=O)Nc2ncc(Cc3ccc(F)cc3)s2)cc1", "growth": "40.4%"}
{"smiles": "Cc1ccc(CNc2ccc(Cl)cc2NCc2ccc(C)c(O)c2)cc1O", "growth": "39.9%"}
{"smiles": "COc1cc(NC(C)CCCNC(C)C)c2ncccc2c1OC", "note": "(stereo not given)", "growth": "94.4%"}
{"smiles": "Cc1ccc(NC(=S)NNC(=S)NNc2ccccc2)cc1C", "growth": "120%"}
{"smiles": "COc1ccc(/C=N/C2=C(C#N)C(c3cccc(Cl)c3)c3c(ccc4ccccc34)O2)cc1", "note": "(stereo not given)", "growth": "29.3%"}
{"smiles": "C#CCOc1ccc2ncnc(Nc3cccc(NC(=O)C=C)c3)c2c1", "growth": "46.6%"}
{"smiles": "Cc1nc2c(=O)[nH]c(SCC(=O)Nc3cccc(F)c3)nc2[nH]c1=O", "growth": "104%"}
{"smiles": "CC1(C)c2[nH]c3ccccc3c2C[C@]2(C)[C@H]3CC=C4[C@@H]5C[C@@](C)(C(N)=O)CC[C@]5(C)CC[C@@]4(C)[C@]3(C)CC[C@@H]12", "growth": "58.7%"}
{"smiles": "CCOC(=O)c1cc(-c2ccc([N+](=O)[O-])cc2)n(-c2ccc(C(=O)O)c(O)c2)c1C", "growth": "95.7%"}
{"smiles": "Nc1c(C(=O)Nc2ccncc2)sc2nc3c(cc12)CCCCCC3", "growth": "69.4%"}
{"smiles": "COc1cccc(NC(=O)Cn2cc(CN3CCN(c4ccnc5cc(Cl)ccc45)CC3)nn2)c1", "growth": "77.2%"}
{"smiles": "COC(=O)c1cc(-c2ccc(OC)cc2)[nH]c1N/N=C/c1c(Cl)cccc1Cl", "growth": "-9.36% (active)"}
{"smiles": "O=C1CC(N2C(=O)/C(=C/C(Cl)=C\\c3ccc([N+](=O)[O-])cc3)SC2=S)C(=O)N1c1ccc(Cl)cc1", "note": "(stereo not given)", "growth": "-1.71% (active)"}
{"smiles": "Clc1ccc2c(c1)N(c1ncnc3ccc(-c4cnc5[nH]ncc5c4)cc13)CC2", "growth": "22.6%"}
{"smiles": "O=C1Nc2ccc(Br)cc2/C1=N/c1n[nH]c(=S)s1", "growth": "121%"}
{"smiles": "O=C1C(Cl)=C(Oc2ccccc2)C(=O)c2ccccc21", "growth": "70.8%"}
{"smiles": "Cn1cc(-c2csc(-c3ccc(Cl)cc3)n2)c2cccnc21", "growth": "-38.1% [100 µM] (active)"}
{"smiles": "Brc1ccc2[nH]cc(-c3nonc3-c3c[nH]c4ccccc34)c2c1", "growth": "73.9%"}
{"smiles": "COc1ccc(C2=Nc3c/c(=C\\c4c(O)[nH]c5ccc(Cl)cc45)ccc3=N2)cc1", "growth": "35.3%"}
{"smiles": "CC(C)NC1CCC(Nc2ccnc3cc(Cl)ccc23)CC1", "note": "(stereo not given)", "growth": "88.8%"}
{"smiles": "Cc1cc(=O)[nH]c2c(C#N)cnn12", "growth": "107%"}
